# Test results published in PubChem BioAssay.
# Experiments:
# [1] = inhibitors of PAF-induced NFkB signaling in CF airway cells, dose response, cell-based, uHTS hits, panel, cytotoxicity readout (AID 624344); conditions: CF bronchial epithelial cells, PAF-induced NFkB reporter inhibition, with PAF, run 1; at 79 µM (top of the series) unless noted
# [2] = as above; conditions: CF bronchial epithelial cells, PAF-induced NFkB reporter inhibition, with PAF, run 2; at 79 µM (top of the series) unless noted
Compound,inhibition [1],inhibition [2]
ON=C1c2ccccc2-c2cc(Br)ccc21,117%,106%
COc1ccc2cc3c(N)nn(C(=O)Cc4ccccc4OC)c3nc2c1,106%,100%
CC(=O)c1c(C)n(-c2ccc(C)cc2C)c2ccc(O)cc12,106%,64%
COC(=O)c1ccc2c(c1)C(C)(C)C(/C=C/c1ccccc1O)=[N+]2C,81.4%,80.5%
C=C1C(=O)[C@]23C[C@H]1CCC2[C@]1(C)C(=O)CC[C@@](C)(C(=O)O)C1C[C@@H]3O (stereo not given in full),98.9%,89.8%
Cc1cccc(NC(=O)c2cc(-c3ccc(C)s3)nc3ccccc23)n1,98.5%,95.4%
ON=C1c2ccccc2-c2ccccc21,95.8%,106%
Cc1csc(CNc2ncnc3ccc(-c4ccoc4)cc23)c1,111%,99.4%
Cc1ccc(C(=O)Nc2cccc(C(F)(F)F)c2)cc1NC(=O)c1ccno1,86.8%,111%
COc1ccc(/C=N/Nc2nc(-c3cccnc3)nc3ccccc23)cc1OC,108%,96.6%
COc1cc(C2c3cc4c(cc3C3OC(=O)C2C3CO)OCO4)cc(OC)c1OC (stereo not given),91.1%,94.7%
COc1ccc(N=Cc2cc3c(cc2O)OC(N)=C(C#N)C3c2ccccc2)cc1 (stereo not given),76.8%,47.7%
Cc1ccc(-c2c(C#N)c(N)n3c(nc4ccccc43)c2C#N)cc1,109% [at 39.5 µM],50.7%
Cc1ccc2occ(/C=N/NC(=O)c3ccccc3Br)c(=O)c2c1,94.7%,114%
O=C(c1nnsc1S(=O)(=O)c1ccc(Cl)cc1)N1CCOCC1,96%,85.4%
CCc1nc(Cl)c(C#N)c2c1CCCC2,112%,105%
O=C(NCCN1CCN(c2ccccc2)CC1)c1cccc(Br)c1,113%,73.9%
COc1cc(/C=C2\SC(=O)N(CCNC(=O)c3sc4cc(F)ccc4c3Cl)C2=O)cc(OC)c1OC,27.5%,30.8%
CCN(c1ccc(OC)cc1)c1ncnc2nc[nH]c12,108%,98%
COc1ccc(CN(CCC(c2ccc(F)cc2)C2CCOC(C)(C)C2)C(=O)c2ccco2)cc1 (stereo not given),105%,111%
CCCCN(c1ccccc1)c1ncnc(N)c1[N+](=O)[O-],97.4%,101%
CN(c1ncnc(N)c1[N+](=O)[O-])C1CCS(=O)(=O)C1 (stereo not given),96.8%,104%
FC(F)(F)c1nnc2c(Sc3ccccc3)nc3ccccc3n12,92.8%,88.4%

Compound,inhibition [1],inhibition [2]
COc1ccc(OC)c(-c2nnc3n2N=C(c2ccc(OC)c(OCC4CC4)c2)CS3)c1,113%,85.1%
Oc1ccc(Cl)cc1Cc1cc(Cl)ccc1O,103%,107%
O=C(CCC1COc2ccccc2O1)Nc1ccc(Cl)cn1 (stereo not given),104%,112%
Cc1ccc(S(=O)(=O)Nc2nc3ccccc3nc2Nc2cccc(S(=O)(=O)N3CCCC3)c2)cc1,94.9%,103%
Cn1c(N2CCN(C(c3ccccc3)c3ccccc3)CC2)nc2c1c(=O)[nH]c(=O)n2C,108%,104%
CCN(CC)CCNC(=O)c1ccc(NC(=O)C2CCN(c3ncnc4sc(C)c(C)c34)CC2)cc1,112%,103%
CC(=O)Nc1nc(C)c(-c2csc(Nc3cccc(C(C)=O)c3)n2)s1,105%,101%
O=C(NCc1ccccc1)C1=C[C@H](c2csc3ccccc23)C[C@H](OCc2ccc(CO)cc2)O1,72%,52.1%
CNC(=O)COC(=O)c1ccccc1C(=O)c1ccc(Cl)c([N+](=O)[O-])c1,103%,102%
Nc1ncnc(Sc2ccc(Cl)cc2)c1[N+](=O)[O-],101%,85.6%
OCCN1CCN(c2ncnc3ccc(Br)cc23)CC1,95.4%,107%
Brc1ccc2ncnc(NCc3ccccc3)c2c1,108%,104%
CC1(C)Cc2c(ccc3ccccc23)C(=O)N1,106%,111%
O=C(NCc1nc(-c2ccc(C(F)(F)F)cc2)no1)Nc1cc(Cl)cc(Cl)c1,97.9%,114%
COc1cc2c(c(OC)c1OC)-c1ccc(SC)c(=O)cc1C(NC(=O)C(F)(F)F)CC2 (stereo not given),72.8%,79%
Cc1c(C(=O)OC2CCCC2)[nH]c2c1C(=O)CC(c1ccco1)C2 (stereo not given),29%,115%
CC(C)(CO)CNc1ccn2nccc2n1,114%,99.8%
CCOC(=O)c1ccc(NC(=O)Nc2nncs2)cc1,83.2%,111%
CCOC(=O)C1=C(C)Nc2ccccc2N=C1NC(=O)c1oc2ccccc2c1COC,90.5%,101%
CN(C)/C=C/C(=O)c1ccc2noc(-c3ccccc3)c2c1,118%,105%
c1ccc2c(c1)Nc1ccncc1S2,114%,106%
COc1ccc(CN(C(=O)CSc2nnc(-c3c[nH]c4ccccc34)o2)c2ccc(F)cc2)cc1OC,101%,103%
CCOC(=O)/C=c1/s/c(=C\c2c(OC)ccc3ccccc23)c(=O)n1CC(=O)NCC1CCCO1 (stereo not given),-195%,46.6% [at 39.5 µM]

Compound,inhibition [1],inhibition [2]
CCOC(=O)Oc1c(OC)cc(C(=O)O[C@@H]2C[C@@H]3CN4CCc5c([nH]c6cc(OC)ccc56)[C@H]4C[C@@H]3[C@H](C(=O)OC)[C@H]2OC)cc1OC,54.6%,42.4%
COc1ccc(S(=O)(=O)N2c3cc(C)ccc3OCC2C(C)(C)C)cc1 (stereo not given),103%,81.9%
Cc1ccc(-c2cc(C(=O)N/N=C/c3c(C)nn(-c4ccccc4)c3C)[nH]n2)cc1,62.7%,88.3%
NC(=O)c1sc2nccc(Nc3ccccc3)c2c1N,117%,103%
C[C@H](O)[C@@H]1CN2CCc3c([nH]c4ccc(-c5ccc6c(c5)OCO6)cc34)[C@@H]2C[C@@H]1N(C)C(=O)Nc1ccc(F)cc1,99.8%,107%
CC(C)[C@H](CO)Nc1nc(NCc2ccc(S(N)(=O)=O)cc2)c2ncn(C(C)C)c2n1,107%,110%
COc1ccc(-n2c(C)cc3cc(OC(C)=O)ccc32)cc1,86.5%,70.9%
CCCCCCc1cc2cc(C(=O)OCC)c(=O)oc2cc1O,106%,117%
CC(C)(C)OC(=O)NCCCCCNC(=O)c1nc[nH]c1C(=O)NCC(=O)OCc1ccccc1,111%,101%
Nc1nc(/C=C/c2cccnc2)nc(-c2ccccc2O)n1,100%,110%
O=C(Nc1cccc(Cl)c1)Nc1cc(S(=O)(=O)N2CCCCC2)ccc1Cl,117%,97.2%
Cn1c(Sc2ccc(Br)cc2)c(C=O)c2ccccc21,108%,112%
CN(C)CCCN(C(=O)CCS(=O)(=O)c1ccccc1)c1nc2cc3c(cc2s1)OCO3,88.7%,73%
O=C(Nc1nnc(C(F)(F)F)s1)c1ccc(Br)s1,114%,74.5%
CCOc1ccc(NCc2cc3c(C(C)(C)C)nn(-c4ccccc4)c3[nH]c2=O)cc1,101%,109%
Cc1cccc(NS(=O)(=O)c2ccc(-c3cnc(C4CC4)o3)cc2)c1C,105%,107%
COc1ccccc1/C=C/C(=O)c1c2c(c(C)[nH]c1=O)CCCC2,110%,96%
O=C(Nc1cccnc1)c1sc2cccc(F)c2c1Cl,76.8%,92.7%
O=S(=O)(Nc1nc2ccccc2nc1N1CCN(c2ccccc2F)CC1)c1ccc(Cl)cc1,96.7%,111%
C=C1C(=O)[C@]23C[C@H]1CC[C@H]2[C@]1(C)[C@@H](OC(C)=O)CC[C@@](C)(C(=O)O)[C@H]1C[C@@H]3O,97.6%,94%
O=C(NCCc1ccccc1)c1coc(=O)c(Br)c1,84%,106% [at 39.5 µM]
COc1ccc(OC)c(-c2nnc3n2N=C(c2ccc(OC)c(OC4CCOC4)c2)CS3)c1 (stereo not given),103%,107%
CC1Cc2ccccc2N1c1ncnc2nc[nH]c12 (stereo not given),114%,106%

Compound,inhibition [1],inhibition [2]
Fc1cccc(Cl)c1/C=N/Nc1c(Cl)cncc1Cl,101%,104%
Cc1cc(C)cc(NS(=O)(=O)c2ccc(-c3cnc(C4CC4)o3)cc2)c1,110%,106%
O=C(OC1CCOC1=O)c1ccccc1C(=O)c1ccc(Cl)c([N+](=O)[O-])c1 (stereo not given),98.5%,105%
O=C(NCCc1ccc(F)cc1)c1coc(=O)c(Br)c1,82%,83.4%
Cc1ccc2c(c1)C(=O)C(=O)N2Cc1ccc(C(F)(F)F)cc1,111%,100%
CCC(CO)Oc1cc(NCc2ccc(Cl)cc2Cl)c2ncn(C(C)C)c2c1 (stereo not given),105%,109%
COc1ccc(C(=O)N[C@H](C(=O)Nc2nc3ccccc3[nH]2)C(C)C)cc1,99.8%,102%
Cc1nn(-c2ccccn2)c2c1-c1nc(N)ncc1CC2,98.6%,102%
c1csc(Cc2nn3c(-c4ccncc4)nnc3s2)c1,115%,102%
COc1ccc(C(=O)Nc2cccc(NC(=O)c3ccc(OC)c(OC)c3)n2)cc1OC,106%,102%
Cc1ccccc1C(=O)N1CCN(c2ccc(NC(=O)c3cccc(OC(C)C)c3)cc2)CC1,89.1%,86.4%
CCCCN(CCCC)c1ncnc2nc[nH]c12,102%,118%
CC(=O)c1c(O)cc(O)c(C(C)=O)c1O,110%,101%
O=S(=O)(c1cccc2cnccc12)N1CCCNCC1,116%,105%
Cc1ccc2[nH]cc(C(=O)CCl)c2c1,60.6%,72%
O=C1/C(=C/c2cccnc2)CCc2c1[nH]c1ccccc21,103%,109%
O=C1NC(c2cccc3ccccc23)Nc2ccc(Cl)cc21 (stereo not given),61.5%,99.9%
O=C1N(c2ccccc2C(F)(F)F)O[C@]1(c1ccccc1)C1CCCCC1,90.7%,98.7%
COCc1cc(S(=O)c2ccc(Cl)cc2)nc(C)n1 (stereo not given),103%,105%
O=C(NCCCSc1ccccc1)c1cc(Cl)ccc1O,106%,117%
Cc1ccc(N=Cc2cc3c(cc2O)OC(N)=C(C#N)C3c2ccccc2)cc1 (stereo not given),79.8%,60.7%
